Assay outcomes as filed in PubChem BioAssay.
A selection: hits, their analogues and other compounds. The true share with any hit is near 15%.
ELG1 repair inh: inhibitors of ELG1-dependent DNA repair in HEK293T cells | HEK293T ELG1-luciferase reporter, luminescence, 16 h; DNA damage induced by 5-fluorouridine | Potency, µM (series often up to 46.1 µM), inactives show at the highest dose activity change, negative = inhibition, actives largely listed as inhibitors | 2.3% of 330,000 active; note: nearly all actives have a fitted effect of over 55% in size
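Luminescence from the luciferase reporter, measured 30 min after ONE-Glo reagent at room temperature, was the read-out. Beforehand, 2,000 cells per well were exposed for 16 hr at 37 °C to 5-fluorouridine together with compound or vehicle.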
RORg inh: inhibitors of mouse ROR gamma transcriptional activity | Potency, µM (series often up to 53.6 µM), for the others: at the highest dose activity change, negative = inhibition, actives largely listed as inhibitors | 5.4% of 310,000 active | Drosophila S2 Gal4-RORgamma UAS-luciferase reporter, 20 h | P51450; note: nearly all actives have a fitted effect of over 60% in size
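ROR gamma transcriptional activity was tracked as Gal4-UAS luciferase output in stably transfected Drosophila Schneider cells, with compound added 1 hr before 700 uM copper sulfate induction and a 20 hr ambient-temperature incubation.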
ALOX12 inh: ALOX12 (human) lipoxygenase inhibition | P18054 | purified 12hLO, xylenol orange hydroperoxide absorbance | Potency, µM (titrated, usually from 108 µM), without a hit: at the highest dose activity change, negative = inhibition, usual class: inhibitors | 1.1% of 580,000 active
Target sequence (P18054 whole entry, looked up): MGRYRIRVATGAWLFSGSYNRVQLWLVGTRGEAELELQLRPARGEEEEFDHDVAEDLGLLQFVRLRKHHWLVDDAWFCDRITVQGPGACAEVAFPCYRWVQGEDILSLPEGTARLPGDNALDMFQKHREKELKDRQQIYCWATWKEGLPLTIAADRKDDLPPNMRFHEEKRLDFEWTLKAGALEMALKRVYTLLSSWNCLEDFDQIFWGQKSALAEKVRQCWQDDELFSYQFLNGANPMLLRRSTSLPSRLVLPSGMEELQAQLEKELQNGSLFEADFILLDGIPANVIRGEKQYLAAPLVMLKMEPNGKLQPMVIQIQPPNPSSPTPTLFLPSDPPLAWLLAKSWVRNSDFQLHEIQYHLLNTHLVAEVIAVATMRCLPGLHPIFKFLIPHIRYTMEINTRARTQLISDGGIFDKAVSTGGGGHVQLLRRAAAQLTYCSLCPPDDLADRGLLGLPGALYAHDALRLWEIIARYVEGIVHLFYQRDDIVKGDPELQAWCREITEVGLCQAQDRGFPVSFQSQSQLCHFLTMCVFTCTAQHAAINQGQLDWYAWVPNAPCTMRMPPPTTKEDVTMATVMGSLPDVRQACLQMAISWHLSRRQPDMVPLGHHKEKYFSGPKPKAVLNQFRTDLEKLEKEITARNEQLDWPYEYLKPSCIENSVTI
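Purified human 12hLO (150 nM final) in 25 mM Hepes, 0.01% Triton X-100, pH 7.0 was preincubated 15 min at room temperature with compound. Then 40 uM arachidonic acid was added, 30 min. Hydroperoxide was read by Fe-XO absorbance ratio 573/405 nm.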
DT40 TDP1 no CPT: qHTS for Inhibitors of human tyrosyl-DNA phosphodiesterase 1 (TDP1): qHTS in cells in absence of CPT | Potency, µM (titrated, usually from 46.2 µM), without a hit: top-dose activity change, negative = growth inhibition, actives largely listed as inhibitors | DT40 Tdp1-/- hTDP1 cells, no CPT, ATP luminescence, 48 h | AID 686978, 2013 | 15% of 420,000 active; note: nearly all actives have a fitted effect of over 55% in size
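Compound effects on proliferation are scored in DT40 Tdp1-/-;hTDP1 cells in the absence of CPT. ATP levels (CellTiter-Glo luminescence) are recorded after a ≥48 hr, 37 °C incubation.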
Gal4-VP16 FLuc: inhibits Gal4-VP16 luciferase reporter, ROR gamma counter-screen; Drosophila S2 Gal4-VP16 UAS-luciferase, luminescence, 20 h; Potency, µM (titrated, usually from 53.6 µM), for inactives: at the top dose activity, negative = inhibition, most hits filed as inhibitors; 3.5% of 310,000 active; AID 2546;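 note: Gal4-VP16 expression switched on by copper sulfate through the metallothionein promoter; nearly all actives have a fitted effect of over 50% in size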
TDP1 cell CPT: DT40-hTDP1 cell growth loss with CPT. AID 686979. Potency, µM (top dose mostly 46.2 µM), inactives show at the top dose activity change, negative = growth inhibition, hits mostly inhibitors. 12% of 420,000 active. chicken DT40 Tdp1-/-;hTDP1 cells + 20 nM CPT, ATP luminescence, 48 h; note: nearly all actives have a fitted effect of over 55% in size
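Chicken DT40 Tdp1-/- cells stably complemented with human TDP1 were seeded at 400 cells/well in medium containing 20 nM camptothecin, exposed to pin-transferred compounds, and grown at 37 °C for at least 48 hr. Viability was read as ATP luminescence.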
* hit, by the source's call; ! = a repeat was not active; [ ] = remark or other dose. Calls come from the whole dose curve; as a rule, active = well fitted curve in the direction sought with a large enough effect; inconclusive = small, poorly fitted or top-dose-only effect, or another doubt; inactive = no such curve, though single readings can be large; an effect the other way counts as inactive or inconclusive. % is set by controls: 0 for no effect and ±100 for the full control effect; potency is the fitted concentration of half-maximal effect.

Screening CCc1cccc2c(C(=O)CN3CCC(C(=O)N4CCCCCC4)CC3)c[nH]c12 returned ALOX12 inh -4%.
Screening CC1CCCN(C(C(=O)Nc2ccc3c(c2)OCCO3)c2ccccc2)C1 (stereo not drawn) returned ELG1 repair inh 4%, RORg inh -3%, ALOX12 inh 0%, DT40 TDP1 no CPT -19%, Gal4-VP16 FLuc 1% and TDP1 cell CPT -28%.
COc1ccc(CCNC(=O)CN(c2ccc(Br)c(C)c2)S(C)(=O)=O)cc1OC was read as ALOX12 inh -6%.
For COc1ccc(/C=N/NC(=O)c2cc(-c3ccccc3OC)nc3ccccc23)cc1COC(C)=O the results were ELG1 repair inh inconclusive, RORg inh 10%, ALOX12 inh 46%[57.4 µM], DT40 TDP1 no CPT 14µM*, Gal4-VP16 FLuc 8% and TDP1 cell CPT 10µM*.
Cc1ccc(-c2nnc(Nc3cccc(O)c3)c3ccccc23)cc1S(=O)(=O)N1CCN(C)CC1 was read as ALOX12 inh 0%, DT40 TDP1 no CPT 18µM* and TDP1 cell CPT inconclusive.
For Cc1cc(Cl)c(OCCOCCN2CCC(C)CC2)c(Br)c1 the results were ELG1 repair inh 10%, RORg inh -17%, ALOX12 inh inconclusive, DT40 TDP1 no CPT 16µM*, Gal4-VP16 FLuc -9% and TDP1 cell CPT 23µM*.
For CC1CCN(c2ncnc3c2cnn3Cc2ccc(Cl)cc2)CC1 the results were ELG1 repair inh inconclusive, RORg inh 24%, ALOX12 inh 3%, DT40 TDP1 no CPT 18µM*, Gal4-VP16 FLuc -3% and TDP1 cell CPT 18µM*.
Screening Cc1nc2sc(-c3ccccc3)cc2c(=O)n1-n1cccc1 returned ELG1 repair inh inconclusive, RORg inh 5%, ALOX12 inh -4%, DT40 TDP1 no CPT inconclusive, Gal4-VP16 FLuc 8% and TDP1 cell CPT inconclusive.
CC(C)c1nc(CN(C)C(=O)N[C@H](C(=O)N[C@@H](Cc2ccccc2)C[C@H](O)[C@H](Cc2ccccc2)NC(=O)OCc2cncs2)C(C)C)cs1 was read as RORg inh inconclusive, ALOX12 inh -24%[57.4 µM], DT40 TDP1 no CPT 21µM*!, Gal4-VP16 FLuc 2% and TDP1 cell CPT 17µM*!.
Screening CCn1cc(C(=O)NCCc2ccc(Cl)cc2)c(=O)c2cc(S(=O)(=O)N3CCCCCC3)ccc21 returned ALOX12 inh 0%, DT40 TDP1 no CPT 1% and TDP1 cell CPT -12%.
Screening c1ccc(-c2csc(-c3nc4ccccc4[nH]3)n2)cc1 returned RORg inh inconclusive, DT40 TDP1 no CPT 27µM*, Gal4-VP16 FLuc -20% and TDP1 cell CPT 17µM*.
For Cc1ccccc1N1CCN(C(=O)c2ccc3c(c2)N(C)C2CCCCCN2C3=O)CC1 (stereo not drawn) the results were ALOX12 inh 11%.
CC1(c2ccc(F)cc2)OC(=O)c2c1ccc1ccccc21 (stereo not drawn) was read as ALOX12 inh -13%, DT40 TDP1 no CPT 18µM* and TDP1 cell CPT inconclusive.
For Cc1ccc(-c2n[nH]c(=S)n2/N=C/c2sccc2C)cc1 the results were ELG1 repair inh 0%, RORg inh inconclusive, ALOX12 inh inconclusive, DT40 TDP1 no CPT 8%, Gal4-VP16 FLuc -2% and TDP1 cell CPT 6%.
`COc1nc(-c2cccs2)cc(-c2ccc(C)cc2)c1C#N` gave ELG1 repair inh -2%, RORg inh inconclusive, ALOX12 inh 3%, DT40 TDP1 no CPT 13µM*, Gal4-VP16 FLuc -25% and TDP1 cell CPT 10µM*.
CC1CCCCN1CCCNc1nc(-c2ccncc2)nc2ccccc12 (stereo not drawn) was read as ALOX12 inh -18%.
For COCCN=C1NN=C(c2cc(C)n(CC3CCCO3)c2C)CS1 (stereo not drawn) the results were ELG1 repair inh 6%, RORg inh -15%, ALOX12 inh -13%, DT40 TDP1 no CPT inconclusive, Gal4-VP16 FLuc 6% and TDP1 cell CPT inconclusive.
COc1ccc(NC(=S)NC(=O)c2ccc3c(c2)OCCO3)cc1 was read as ELG1 repair inh inconclusive, ALOX12 inh 7.1µM*, DT40 TDP1 no CPT 18µM* and TDP1 cell CPT inconclusive.
For C/C(=N\NC(=O)c1cccc(Br)c1)C(C)C the results were ALOX12 inh 26%.
`Cc1ccc(S/C(=N/S(=O)(=O)c2ccc(Cl)cc2)c2ccccc2)cc1` gave DT40 TDP1 no CPT 10µM* and TDP1 cell CPT 11µM*.
Screening COc1ccc(C(=O)N2CCC(C(=O)Nc3ccccc3OC)CC2)cc1 returned ELG1 repair inh 13%, RORg inh -20%, ALOX12 inh 0%, DT40 TDP1 no CPT -13%, Gal4-VP16 FLuc -8% and TDP1 cell CPT -23%.
`CNC(=O)c1ccsc1NC(=O)C1CCN(S(=O)(=O)c2ccc(Cl)s2)CC1` gave ELG1 repair inh 18µM*, ALOX12 inh -1%, DT40 TDP1 no CPT inconclusive and TDP1 cell CPT 16µM*.
Screening C=CCNC(=S)Nc1ccc2nc(C)c(C)nc2c1 returned ELG1 repair inh inconclusive, RORg inh -37%, ALOX12 inh -2%, DT40 TDP1 no CPT 18µM*, Gal4-VP16 FLuc -6% and TDP1 cell CPT inconclusive.
For CCC(C(=O)NCc1cccc(Br)c1)n1nc(C)c2c(C)n(-c3ccccc3)nc2c1=O (stereo not drawn) the results were ALOX12 inh -13%, DT40 TDP1 no CPT inconclusive and TDP1 cell CPT 23µM*.
`CCc1ccccc1NC(=O)COc1ccc2c(=O)c(Oc3cc(C)ccc3C)coc2c1` gave ELG1 repair inh inconclusive, RORg inh 23%, ALOX12 inh -8%, DT40 TDP1 no CPT 23µM*, Gal4-VP16 FLuc -18% and TDP1 cell CPT 18µM*.
Screening N#C/C(=N\Nc1ccc(Cl)cc1)C(=N)N1CCCCCC1 returned ELG1 repair inh inconclusive, RORg inh inconclusive, ALOX12 inh 10%, DT40 TDP1 no CPT -3%, Gal4-VP16 FLuc -12% and TDP1 cell CPT 0%.
Cc1nnn(-c2nonc2N)c1C(=O)N/N=C/c1ccccc1O was read as ELG1 repair inh inconclusive, RORg inh 1.3µM*, ALOX12 inh 0%, DT40 TDP1 no CPT 4.6µM*, Gal4-VP16 FLuc 2.8µM* and TDP1 cell CPT 4.1µM*.
CC(C)[C@H](NC(=O)Cc1ccccc1)C(=O)O was read as ALOX12 inh -28%.
Screening O=[N+]([O-])c1cc(S(=O)(=O)N2CCCCC2)ccc1NCc1cccc(Cl)c1 returned ELG1 repair inh 2%, RORg inh 35%, ALOX12 inh -4%, DT40 TDP1 no CPT 29µM*, Gal4-VP16 FLuc inconclusive and TDP1 cell CPT -16%.
